Reference: PubChem BioAssay AID488922 (Johns Hopkins Ion Channel Center, 2010)
The whole screen tested about 310,000 compounds, of which about 3,800 (1.2%) were called active.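 How the source made its calls: active means ratio B-score over 3 SD below the library mean, with starting fluorescence within 5 SD of its mean; inactive means the rest, inconclusive results apart.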 The list comes from a sample in which actives are over-represented; it also holds similar structures and randomly drawn compounds.

Biological target: Potassium channel subfamily K member 9 (Homo sapiens) (UniProt Q9NPC2)
Assay: blockers of human TASK-3 (KCNK9) channel – HEK293 cells, thallium flux, primary screen (AID 488922);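 on B-score: negative B-score means less thallium flux so channel inhibition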
Conditions: HEK293 KCNK9, FluxOR thallium flux fluorescence, at 10 µM; hits give low values

Sequence of Potassium channel subfamily K member 9 (Homo sapiens) (Q9NPC2 whole entry, looked up): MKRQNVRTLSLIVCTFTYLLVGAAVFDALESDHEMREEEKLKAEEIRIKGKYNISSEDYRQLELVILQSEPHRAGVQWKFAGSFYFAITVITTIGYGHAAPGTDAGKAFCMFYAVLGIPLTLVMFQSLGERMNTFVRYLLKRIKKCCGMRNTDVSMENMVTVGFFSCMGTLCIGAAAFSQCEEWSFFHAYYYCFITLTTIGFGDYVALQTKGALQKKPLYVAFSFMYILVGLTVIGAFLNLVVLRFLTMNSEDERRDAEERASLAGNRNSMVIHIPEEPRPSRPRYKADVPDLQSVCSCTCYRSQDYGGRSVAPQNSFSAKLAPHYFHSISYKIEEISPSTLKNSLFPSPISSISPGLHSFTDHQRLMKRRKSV

Structure (SMILES)	B-score
Cc1ccc(C(=O)Cc2nnc(C)s2)cc1	inactive
COc1cc(C(=O)Nc2oc(-c3ccccc3)c(-c3ccccc3)c2C#N)cc(OC)c1OC	-6.66 (active)
Cc1cc(C)c2[nH]c(=O)c(C(c3nnnn3Cc3ccc4c(c3)OCO4)N3CCCC3)cc2c1 (stereo unspecified)	inactive
CCOc1ccccc1N1CCN(C(=S)Nc2ccc(S(N)(=O)=O)cc2)CC1	inactive
CC1CC(C)CN(S(=O)(=O)c2cccc3nonc23)C1 (stereo unspecified)	inactive
CC(C)Cn1c(N)c(C(=O)COC(=O)CN2C(=O)C3CC=CCC3C2=O)c(=O)n(C)c1=O (stereo unspecified)	inactive
COc1cccc(NC(=O)N2CCCC2C(=O)NC2CCCCC2)c1 (stereo unspecified)	inactive
CCC[C@@H]1C[C@@]1(CCC)[C@@H](NC(=O)c1ccccc1)c1ccc(C(=O)OC)cc1	inactive
CCC(c1nnnn1Cc1ccco1)N(Cc1cc2cc(OC)ccc2[nH]c1=O)C1CCCCC1 (stereo unspecified)	inactive
O=C(Nc1cc(Cl)cc(Cl)c1)C(NCCCO)c1ccccc1 (stereo unspecified)	-8.3 (active)
CCC1CCCCN1C(=S)Nc1ccc(C(C)=O)cc1 (stereo unspecified)	inactive
FC(F)(F)c1cc(-c2cccs2)nc(NCc2ccco2)n1	inactive
CCCCc1cc(=O)oc2c(C)c(OCC(=O)N3CCC(C(N)=O)CC3)ccc12	inactive
CCC1Nc2ncnc(N3CCN(c4ccccc4)CC3)c2N(Cc2ccc(Cl)cc2)C1=O (stereo unspecified)	inactive
C=CCN(N=Nc1cccc([N+](=O)[O-])c1)c1cccc([N+](=O)[O-])c1	-11.2 (active)
CCn1c(=O)n(CC)c2cc(N3CCCC3)c(NC(=O)c3ccccc3Br)cc21	inactive

Structure (SMILES)	B-score
COc1ccccc1C(=O)OCC(=O)NCCNC(=O)COC(=O)c1ccccc1OC	inactive
CC1Cc2ccccc2N1C(=O)c1cc2sccc2n1Cc1ccccc1 (stereo unspecified)	inactive
O=C(Nc1ccc(Cl)c(Cl)c1)N1CC=C(c2ccccc2)CC1	-8.34 (active)
Cc1nc(N2CCN(c3ccccn3)CC2)c2c(C)c(C(=O)Nc3ccc(F)cc3)sc2n1	inactive
CC(C)C(=O)NC(=S)Nc1ccccc1F	inactive
CCOC(=O)CSC1=C(C#N)C(c2ccco2)C(C(=O)OCc2ccccc2)=C(C)N1 (stereo unspecified)	-7.3 (active)
CSc1ccc(/C=C/C(=O)NC23CC4CC(CC(C4)C2)C3)cc1	inactive
COc1ccccc1OCC(=O)O/N=C(\N)c1ccccn1	inactive
CCCc1cc(=O)oc2cc(OCC(=O)Nc3ccc(CN4CCOCC4)cc3)c(Cl)cc12	inactive
CCOc1ccc(NC(=O)N(CC(C)C)CC(C)C)cc1	inactive
O=C(COC(=O)c1ccccc1)Nc1ccccc1Sc1ccccc1	-9.75 (active)
CN(CC(=O)Nc1cccc(F)c1)C(=O)C1=COCCO1	inactive
Cc1ccc(C2Nc3ccccc3C(=O)N2CCN2CCNC2=O)cc1 (stereo unspecified)	inactive
O=C(Oc1ccccc1C(=S)N1CCCCC1)c1cc([N+](=O)[O-])cc([N+](=O)[O-])c1	inactive
COc1ccc(Br)cc1CN(C)CC(=O)Nc1cc(Cl)cc(Cl)c1	inactive
